Source: PubChem BioAssay (NCATS)
Results filed as inconclusive are left out. The source made the active and inactive calls. Calls follow the shape of the dose curve; as a rule, active = well fitted curve in the direction sought with a large enough effect; inconclusive = small, poorly fitted or top-dose-only effect, or another doubt; inactive = no such curve, though single readings can be large; an effect the other way counts as inactive or inconclusive.
Potency is read from the fitted curve at half-maximal effect.

Test: qHTS of pediatric cancer cell lines to identify multiple opportunities for drug repurposing: Primary screen for OHS-50 cells (AID 1347103); also: nearly all actives have a fitted effect of over 40% in size;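 as to activity change, negative = cytotoxic: plate controls were DMSO neutral control for no effect and bortezomib positive control for full effect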
Conditions: OHS-50 osteosarcoma viability, CellTiter-Glo luminescence, 48 h; series mostly up to 57.3 µM; activity change, negative = cytotoxic: at the top concentration
Summary of the method: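 Cells (500-1,000/well) rested 5 h, then received compounds for 48 h; metabolically active cells were measured by CellTiter-Glo luminescence. Final concentrations spanned up to 46 µM (MIPE, 11-point) or 0.59 nM-46 µM (NPC, 8-point) in primary screens, 11-point in follow-ups.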
With `CN1CCCN(C(c2ccccc2)c2ccc(Cl)cc2)CC1` (stereo not drawn) the Potency was 30.9 µM (active). For `O=C(O)CCCC[C@@H]1SC[C@@H]2NC(=O)N[C@@H]21`, the “activity change, negative = cytotoxic” value was -1.11% (inactive). In the case of `CCN(CC)C(=O)C1CN2CCc3cc(OC)c(OC)cc3C2CC1OC(C)=O` (stereo not drawn), the “activity change, negative = cytotoxic” value is reported as 2.07% (inactive). With `CCCC(=O)O[C@]1(C(=O)COC(=O)CC)CC[C@H]2[C@@H]3CCC4=CC(=O)CC[C@]4(C)[C@H]3[C@@H](O)C[C@@]21C` the “activity change, negative = cytotoxic” value was 5.64% [at 19.7 µM] (inactive). In the case of `CN(C)CCOC(c1ccccc1)c1ccc(Br)cc1` (stereo not drawn), the Potency is reported as 21.9 µM (active). With `O=C(O)C(=O)Nc1cccc(-c2nn[nH]n2)c1` the “activity change, negative = cytotoxic” value was 6.51% (inactive). In the case of `C1=CC2C3C=CC(C3)C2C1` (stereo not drawn), the “activity change, negative = cytotoxic” value is reported as 18.1% [at 116 µM] (inactive). In the case of `CN(C(=O)C(Cl)Cl)c1ccc(OC(=O)c2ccco2)cc1`, the “activity change, negative = cytotoxic” value is reported as 4.87% (inactive). With `Nc1ccc(O)cc1` the “activity change, negative = cytotoxic” value was 13.4% (inactive). In the case of `CCOC(=O)C(=O)c1csc(NC=O)n1`, the “activity change, negative = cytotoxic” value is reported as 6.08% (inactive). In the case of `CCC1=C[C@@H]2CN(C1)Cc1c([nH]c3ccccc13)[C@@](C(=O)OC)(c1cc3c(cc1OC)N(C)[C@H]1[C@@](O)(C(=O)OC)[C@H](OC(C)=O)[C@]4(CC)C=CCN5CC[C@]31[C@@H]54)C2`, the Potency is reported as 0.0195 µM (active). For `CC(=O)Oc1ccc(C2(c3ccc(OC(C)=O)cc3)Oc3ccccc3NC2=O)cc1`, the Potency was 12.3 µM (active). For `O=C1Cc2cc(Cl)ccc2N1`, the “activity change, negative = cytotoxic” value was 18% (inactive).

Test: qHTS of pediatric cancer cell lines to identify multiple opportunities for drug repurposing: Primary screen for RD cells (AID 1347104); also: nearly all actives have a fitted effect of over 55% in size;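 as to activity change, negative = cytotoxic: plate controls were DMSO for no effect and bortezomib for full effect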
Conditions: RD rhabdomyosarcoma viability, CellTiter-Glo luminescence, 48 h; series mostly up to 46 µM; activity change, negative = cytotoxic: at the top concentration
Summary of the method: (§1)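 Following a 5-hour attachment period, cells at 500-1,000/well received compounds and were cultured for 48 hours. CellTiter-Glo was added and luminescence read to estimate viable, metabolically active cells.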
For `COc1ccc2c(c1)CCCC2=O`, the “activity change, negative = cytotoxic” value was 21.1% (inactive). For `CCOC(=O)N1CCC(Nc2ccc(Cl)cc2N)CC1`, the “activity change, negative = cytotoxic” value was -9.74% (inactive). In the case of `CCCCN(CCN(CCCC)C(=O)N1CCOCC1)C(=O)N1CCOCC1`, the “activity change, negative = cytotoxic” value is reported as -6.33% (inactive). In the case of `CCCC(=O)O[C@]1(C(=O)CC)CC[C@H]2[C@@H]3CCC4=CC(=O)CC[C@]4(C)[C@H]3[C@@H](O)C[C@@]21C`, the “activity change, negative = cytotoxic” value is reported as -15.5% (inactive). For `OC(CCCN1CCCCC1)(c1ccccc1)c1ccccc1`, the “activity change, negative = cytotoxic” value was -21.7% (inactive). In the case of `O=C(O)CCC(=O)OC[C@@H](NC(=O)C(Cl)Cl)[C@H](O)c1ccc([N+](=O)[O-])cc1`, the “activity change, negative = cytotoxic” value is reported as 12.9% (inactive). With `COc1cc2c(cc1OC)C(=O)CC2` the “activity change, negative = cytotoxic” value was -4.46% (inactive). With `CC(C)(C)c1ccc(O)c(O)c1` the Potency was 8.63 µM (active).

Test: qHTS of pediatric cancer cell lines to identify multiple opportunities for drug repurposing: Primary screen for MG 63 (6-TG R) cells (AID 1347105); also: nearly all actives have a fitted effect of over 50% in size; as to activity change, negative = cytotoxic: % is scaled to controls: 0 for no effect and ±100 for the full control effect
Conditions: MG 63 (6-TG R) viability, CellTiter-Glo, 48 h; series mostly up to 46 µM; activity change, negative = cytotoxic: at the top concentration
Summary of the method: as §1
In the case of `CN(C)CCOC1=Cc2ccccc2Sc2ccc(Cl)cc21`, the “activity change, negative = cytotoxic” value is reported as 1.51% (inactive). With `CCCC(=O)O[C@]1(C(=O)CCl)[C@@H](C)C[C@H]2[C@@H]3CCC4=CC(=O)C=C[C@]4(C)[C@@]3(F)C(=O)C[C@@]21C` the “activity change, negative = cytotoxic” value was -5.79% (inactive). For `COc1ccc2c(c1)CCCC2=O`, the “activity change, negative = cytotoxic” value was 7.67% (inactive). With `COC(=O)c1cc(Cl)c(NC(C)=O)cc1OC` the “activity change, negative = cytotoxic” value was -11.7% (inactive). In the case of `CC(=O)/C=C/C=C1/C2CCC(C2)C1(C)C` (stereo not drawn), the “activity change, negative = cytotoxic” value is reported as -9.97% (inactive). For `CC(C(O)c1ccccc1)N(C)CCOC(c1ccccc1)c1ccccc1` (stereo not drawn), the “activity change, negative = cytotoxic” value was -2.85% (inactive). In the case of `CC(COc1ccccc1)NN` (stereo not drawn), the “activity change, negative = cytotoxic” value is reported as -10.3% (inactive). With `COc1ccc(-n2nc(CCC(=O)N(C)O)cc2-c2ccc(Cl)cc2)cc1` the “activity change, negative = cytotoxic” value was -17.5% (inactive). With `CCOC(=O)N1CCC(Nc2ccc(Cl)cc2N)CC1` the “activity change, negative = cytotoxic” value was -12% (inactive). In the case of `CCCCN(CCN(CCCC)C(=O)N1CCOCC1)C(=O)N1CCOCC1`, the “activity change, negative = cytotoxic” value is reported as -21.1% (inactive). For `CCCC(=O)O[C@]1(C(=O)CC)CC[C@H]2[C@@H]3CCC4=CC(=O)CC[C@]4(C)[C@H]3[C@@H](O)C[C@@]21C`, the “activity change, negative = cytotoxic” value was -11.5% (inactive). With `CC(C)(C)C(=O)OCOC(=O)C1N2C(=O)CC2S(=O)(=O)C1(C)C` (stereo not drawn) the “activity change, negative = cytotoxic” value was 6.71% (inactive). With `OC(CCCN1CCCCC1)(c1ccccc1)c1ccccc1` the “activity change, negative = cytotoxic” value was -34.3% (inactive). With `O=C(O)CCC(=O)OC[C@@H](NC(=O)C(Cl)Cl)[C@H](O)c1ccc([N+](=O)[O-])cc1` the “activity change, negative = cytotoxic” value was 1.45% (inactive). In the case of `Cc1cc(C(C)(C)C)c(O)c(C(C)(C)C)c1`, the “activity change, negative = cytotoxic” value is reported as -18.4% (inactive). In the case of `COc1cc2c(cc1OC)C(=O)CC2`, the “activity change, negative = cytotoxic” value is reported as -18.3% (inactive). In the case of `CC(=O)c1ccc(O)c(C(N)=O)c1`, the “activity change, negative = cytotoxic” value is reported as -17.1% (inactive). For `CCN(CC)CCN`, the “activity change, negative = cytotoxic” value was -17.7% (inactive). For `Nc1cccc2c(N)cccc12`, the “activity change, negative = cytotoxic” value was 15.5% [at 92.7 µM] (inactive). With `CN1CCCN(C(c2ccccc2)c2ccc(Cl)cc2)CC1` (stereo not drawn) the “activity change, negative = cytotoxic” value was -16% (inactive). For `O=C(O)CCCC[C@@H]1SC[C@@H]2NC(=O)N[C@@H]21`, the “activity change, negative = cytotoxic” value was -16.7% (inactive). With `CCN(CC)C(=O)C1CN2CCc3cc(OC)c(OC)cc3C2CC1OC(C)=O` (stereo not drawn) the “activity change, negative = cytotoxic” value was 5.4% (inactive). In the case of `CCCC(=O)O[C@]1(C(=O)COC(=O)CC)CC[C@H]2[C@@H]3CCC4=CC(=O)CC[C@]4(C)[C@H]3[C@@H](O)C[C@@]21C`, the “activity change, negative = cytotoxic” value is reported as -9.1% [at 16.1 µM] (inactive). In the case of `CN(C)CCOC(c1ccccc1)c1ccc(Br)cc1` (stereo not drawn), the “activity change, negative = cytotoxic” value is reported as 1.91% (inactive). In the case of `O=C(O)C(=O)Nc1cccc(-c2nn[nH]n2)c1`, the “activity change, negative = cytotoxic” value is reported as -12% (inactive). For `C1=CC2C3C=CC(C3)C2C1` (stereo not drawn), the “activity change, negative = cytotoxic” value was -25.7% [at 92.7 µM] (inactive). In the case of `CN(C(=O)C(Cl)Cl)c1ccc(OC(=O)c2ccco2)cc1`, the “activity change, negative = cytotoxic” value is reported as -7% (inactive). In the case of `Nc1ccc(O)cc1`, the “activity change, negative = cytotoxic” value is reported as 6.84% (inactive). With `CCOC(=O)C(=O)c1csc(NC=O)n1` the “activity change, negative = cytotoxic” value was -18.1% (inactive). With `CCC1=C[C@@H]2CN(C1)Cc1c([nH]c3ccccc13)[C@@](C(=O)OC)(c1cc3c(cc1OC)N(C)[C@H]1[C@@](O)(C(=O)OC)[C@H](OC(C)=O)[C@]4(CC)C=CCN5CC[C@]31[C@@H]54)C2` the Potency was 21.1 nM (active). With `CC(=O)Oc1ccc(C2(c3ccc(OC(C)=O)cc3)Oc3ccccc3NC2=O)cc1` the Potency was 4220 nM (active). For `O=C1Cc2cc(Cl)ccc2N1`, the “activity change, negative = cytotoxic” value was -5.67% (inactive).
